# Screening results: PubChem, several laboratories
# An excerpt weighted towards active compounds, which were near 3.9% of everything screened.
# BoNT-F LC inh: BoNT/F light chain protease inhibitors, primary screen, biochemical, flow cytometry, MLPCN library; Botulinum neurotoxin type F light chain protease (Clostridium botulinum); inhibition, % at 10 µM; 0.22% of 360,000 active; Multiplex microsphere protease cleavage assay; in the data active means inhibition above about 35%, passing the limit was not always enough; inconclusive means no clear call, values can overlap the other calls
# CCHFV vOTU inh: CCHFV vOTU protease inhibitors, primary screen, biochemical, Pep-AMC substrate, fluorescence; Crimean-Congo hemorrhagic fever virus L polyprotein viral ovarian tumor (vOTU) protease …; inhibition, % at 11.5 µM; 0.55% of 370,000 active; AID 651958, 2012; in the data active means inhibition above about 30%
# BoNT A protease: BoNT/A light chain protease inhibitors, primary screen, biochemical, flow cytometry, MLPCN library; Botulinum neurotoxin type A light chain protease (Clostridium botulinum A str. ATCC 3502); multiplex microsphere protease substrate cleavage; inhibition, % at 10 µM; 0.17% of 360,000 active; AID 588499, 2011
# 3CLpro inhibitor: SARS-CoV 3CLpro protease inhibitors, primary screen, biochemical, quenched FRET. 0.14% of 290,000 active. Replicase polyprotein 1ab (Severe acute respiratory syndrome coronavirus), P0C6X7. inhibition, % at 6 µM. recombinant SARS-CoV 3CLpro, quenched FRET peptide cleavage. AID 1706, 2009; in the data active means inhibition above about 12%
# Anthrax LF inh2: Bacillus anthracis LF protease inhibitors, primary screen, biochemical, multiplex microsphere, MLPCN library | multiplex microsphere protease cleavage assay | 0.12% of 360,000 active | AID 588501, 2011 | Lethal factor (Bacillus anthracis), P15917 | inhibition, % at 10 µM
# Autofluor counter: flagged as autofluorescent in microsphere protease counterscreen; compound autofluorescence counterscreen, microsphere flow cytometry; stronger effect = higher value; fluorescence intensity (concentration not given with the values); 3.1% of 360,000 active; AID 624483; in the data active means fluorescence intensity above about 16000; inconclusive means no clear call, values can overlap the other calls
# Numbers stand for hits; . = inactive; ? = inconclusive; / = no result given. Unless noted, no stated cut-off is given here; in the data, active means inhibition above about 30%; inconclusive means no clear call, values can overlap the other calls; inactive means below that.
SMILES,BoNT-F LC inh,CCHFV vOTU inh,BoNT A protease,3CLpro inhibitor,Anthrax LF inh2,Autofluor counter
O=C(NCc1ccccc1)NC(=O)c1ccccc1,.,.,.,.,.,.
CCN(CC)C(=O)CSc1nnc(-c2cc3ccccc3cc2O)n1CC,.,.,.,.,.,23212
COc1cccc(C(=O)NC2CCSC2=O)c1 (centres undefined),.,.,.,.,.,19865
CC(=O)c1cc(-c2cccc(CO)c2)c(=O)n2c1CCC2,/,.,/,/,/,/
Oc1c(N=Nc2ccccn2)ccc2ccccc12,.,.,36,.,.,.
CCCCN(CC)Cc1ccc(CNC(=O)Nc2ccc(OCC)cc2)o1,.,.,.,.,.,20423
Cc1cc(NC(=O)Cc2c(C)[nH]c3ccccc23)ccc1Oc1cccnc1,/,.,/,/,/,/
COc1ccc(/C=C(/C(=O)Nc2ccccc2C(=O)NC(C)C)c2ccccc2)cc1,.,.,.,.,.,17014
CCn1c(CNC(=O)COc2c(C)cccc2C)nnc1SCC(=O)Nc1nccs1,.,.,.,.,.,17164
O=S(=O)(N1CCCCCC1)N1CCN(S(=O)(=O)N2CCCCC2)CC1,.,.,.,.,.,19718
COC(=O)Cc1c(C)c2ccc(OCc3nn[nH]n3)c(C)c2oc1=O,.,.,.,.,.,21317
COc1ccccc1CC(=O)Nc1ccc(S(=O)(=O)N2CCCCC2)cc1,.,.,.,.,.,.
COc1ccc(C(C)=O)cc1COC(=O)c1ccc(N)c([N+](=O)[O-])c1,.,.,.,.,.,.
Cc1cc(OC2CCCCC2)nc(-c2ccccc2O)n1,.,.,?,.,.,22117
COC(=O)c1sccc1NC(=O)c1sccc1C,.,.,.,.,.,.
C=CCN(C(=O)[C@@H](C1CC1)[C@@H](O)c1ccc2ccccc2c1)c1ccccc1,/,.,/,/,/,/
Cn1c(=O)oc2cc(S(=O)(=O)NCCC(=O)NC3CCCC3)ccc21,.,.,.,.,.,.
N#CC1=C(SCC(=O)NC23CC4CC(CC(C4)C2)C3)NC(=O)C(C#N)C12CCCCC2 (centres undefined),.,.,.,.,.,.
C[C@@H](CO)N(CCc1cn(Cc2ccccc2)nn1)S(=O)(=O)c1ccccc1Br,/,.,/,/,/,/
C=CCn1c(Cc2cccs2)nnc1SCC(=O)c1ccc2ccccc2c1,.,.,?,.,.,23327
O=C(c1cc2cc([N+](=O)[O-])ccc2oc1=O)N1CCN(c2ncccn2)CC1,38,.,.,.,.,.
O=C(Nc1ccccc1C(=O)Nc1ccccn1)c1ccccc1F,45,.,.,.,.,.
CCOc1ccc(NC(=S)Nc2cc(-c3ccccc3)[nH]n2)cc1,.,.,.,.,.,19137
CCCCCn1nnnc1C1(C)CCCCC(=O)N1Cc1ccco1 (centres undefined),/,.,/,/,/,/
CCO[C@H]1OC(C(=O)NCc2ccccc2)=C[C@@H](c2ccc(C(F)(F)F)cc2)[C@@H]1CCCO,.,.,.,.,.,.
SMILES,BoNT-F LC inh,CCHFV vOTU inh,BoNT A protease,3CLpro inhibitor,Anthrax LF inh2,Autofluor counter
Cc1ccc(CN2CCSc3ccc(C(=O)N4CCN(c5ncccn5)CC4)cc32)cc1,.,/,.,.,.,22029
CCOC(=O)N1CCC(NC(=O)C2CCCN(c3nc4ccccc4o3)C2)CC1 (centres undefined),.,.,.,.,.,25111
CC1=CC(=O)c2ccccc2C1=O,.,.,.,.,.,.
CCc1c(-c2ccc(F)cc2F)ncn1CCc1ccccc1OC,/,.,/,/,/,/
NCCC(=O)N1c2ccccc2Sc2ccccc21,.,.,.,.,.,.
Cc1cccc(C(=O)NNC2=CC(=O)CC(C)(C)C2)c1O,.,.,.,.,.,.
O=C(Nc1ccc(F)cc1)OCc1cn(Cc2ccc(F)c(F)c2)nn1,/,.,/,/,/,/
N#Cc1ccc(Cn2ccc3ccc(-c4ccc5ccn(C(=O)C6CCC6)c5c4)cc32)cc1,/,.,/,/,/,/
CC(=O)Nc1ccc(CN2CCN(c3cccc(C(F)(F)F)c3)CC2)cc1,.,.,.,.,.,17158
C/C(=N\O)c1ccc2c3ccccc3n(C)c2c1,.,.,?,.,.,21762
Cc1noc(NS(=O)(=O)c2ccc(NC(=O)CSc3nnc(-c4ccccc4)n3C3CCCCC3)cc2)c1C,.,.,.,.,.,22405
CS(=O)(=O)c1ccc(N2CCOCC2)c(S(C)(=O)=O)c1,.,.,.,.,.,20225
COCCOC1CCN(C(=O)c2cc(COc3ccc(-n4cncn4)cc3)on2)CC1,.,.,.,.,.,.
O=C(c1ccccc1)c1cnc(Nc2ccccc2Cl)s1,.,/,.,.,.,21405
CC(C)[C@H](N)C(=O)N[C@@H](Cc1ccccc1)C(=O)N1CCC2CCN(S(=O)(=O)c3ccccc3)CC21 (some centres undefined),/,.,/,/,/,/
CCc1ccc(-c2nc(CN3CCC(C(=O)NCCN(CC)c4ccccc4)CC3)c(C)o2)cc1,.,.,.,.,.,.
COC(=O)[C@H](C(C)C)N1Cc2nnn(Cc3ccccc3)c2-c2cc(F)ccc2S1(=O)=O,/,.,/,/,/,/
COc1ccc(C(=O)CSc2nnc(CNc3ccc(C)cc3C)n2Cc2ccco2)cc1,.,.,.,.,.,.
O=C(NCc1ccc2c(c1)OCO2)c1ccc(Cl)c(S(=O)(=O)N2CCOCC2)c1,.,.,.,.,.,23645
CCOC(=O)[C@H](Cc1ccccc1)NC(=O)[C@H]1C[C@@]2(N3CCCCC3)c3ccccc3N(C(=O)OC(C)(C)C)[C@H]2N1C(=O)OC(C)(C)C,/,.,/,/,/,/
CCc1ccc(C2C3=C(CC(C)(C)CC3=O)Nc3c2c(=O)[nH]c2nc(C)nn32)cc1 (centres undefined),.,.,?,.,.,21959
CCOC(=O)c1cccc(NC(=O)c2cc3sccc3n2C)c1,.,.,?,.,.,26158
O=C(Cc1cccs1)Nc1nc2c(s1)CCCC2,.,.,.,.,.,17280
O=C(O)CSc1ncnc2sc3c(c12)CCCC3,.,.,.,.,.,.
Cc1cc(SCC(=O)Nc2ccccc2)nc(C)n1,.,.,.,.,.,.
COC(=O)c1cc(C(C)c2ccccc2O)n2ccccc12 (centres undefined),/,.,/,/,/,/
CN1CCN(C2OC(=O)c3ccccc32)CC1 (centres undefined),.,.,.,.,.,17143
C=CCNc1ncnc2c1cnn2-c1ccc(OC)cc1,.,.,.,.,.,16362
Cc1ccc(CN2CCCCC(NC(=O)c3ccccc3)C2=O)cc1 (centres undefined),/,.,/,/,/,/
